# “And” between values parts separate entries of the source, which are not always exact repeats. Identical values can stand only once. Results filed as inconclusive are left out. The source made the active and inactive calls.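 The calls were made as follows, unless noted: active = percent response above 42, roughly 3 SD of non-fluorescent test compounds; inactive = the rest.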
# Columns and labels:
# [1] = rapamycin-like changes in RPL19A-GFP expression – cell-based, S. cerevisiae, multiplex flow cytometry, primary screen (AID 1862; in the data active = percent of DMSO control GFP below about 86%;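 also: lower values mimic rapamycin by blocking the RPL19A rise seen in DMSO cells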); details: S. cerevisiae RPL19A-GFP strain, flow cytometry fluorescence, 3 h; at 10 µM; stronger effect = lower value
# [2] = TOR pathway GLN3 branch reporter MEP2-GFP changes – S. cerevisiae, multiplex flow cytometry, primary screen (AID 1867;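 active = GFP response, as percent of the DMSO control, above the screen-wide mean plus 3 SD, about 139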;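 also: median GFP channel fluorescence of barcode-gated MEP2-GFP cells measured by flow cytometry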); details: S. cerevisiae MEP2-GFP strain, 3 h, at 10 µM, stronger effect = higher value, 100% means same as DMSO wells
# [3] = TOR pathway RTG branch CIT2 reporter changes – S. cerevisiae, GFP fusion, multiplex flow cytometry, primary screen (AID 1870;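 active = percent response above a set limit, the screen-wide mean plus 3 SD, cut at about 130% in these data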;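 also: barcoded CIT2-GFP strain pooled with four other GFP strains with rapamycin as positive control; median GFP fluorescence per well over plate mean of DMSO wells so 100% = DMSO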); details: S. cerevisiae CIT2-GFP expression, 3 h, at 10 µM, stronger effect = higher value
# [4] = TOR pathway LAP4-GFP level changes – S. cerevisiae, multiplex flow cytometry, primary screen (AID 1873;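 active = GFP signal, as percent of the solvent control, above the screen mean plus 3 SD, about 149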); details: S. cerevisiae LAP4-GFP expression, 3 h, at 10 µM, stronger effect = higher value
# [5] = yeast AGP1-GFP level changes, GLN3 branch – cell-based, multiplex flow cytometry, S. cerevisiae, primary screen (AID 1887;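 active = GFP signal above the screen-wide mean plus 3 SD, that is over about 124.5% of the solvent control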;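 also: AGP1-GFP fusion strain of S. cerevisiae within a five-strain barcoded multiplex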); details: 3 h, at 10 µM, stronger effect = higher value
# [6] = reduced mouse 2C T cell binding to pMHC/ICAM-1 vesicles – MLPCN validation set, flow cytometry, LFA-1/ICAM-1 modulator project, pilot screen (AID 2523;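 active = response below a set limit, under 55% cells CD8-positive and vesicle-bound, and CD8 cells' 90th-percentile brightness under 279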;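 as to vesicle binding response: mean PE anti-B7-1 fluorescence of CD8+ cells relative to row control; 100% = QL9-loaded vesicles with DMSO vehicle in the same plate row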); details: 2C mouse CD8+ T cells, at 7 µM, stronger effect = lower value; double positive events: measured here: CD8+/vesicle+ event percentage
# [7] = molecular target: Integrin beta-1 (Homo sapiens) + Integrin alpha-4 (Homo sapiens) (UniProt P13612+P05556); experiment: alpha4beta1 integrin LIBS antibody binding reduction – U937 cells, HUTS-21 mAb, flow cytometry, validation set, VLA-4 allosteric modulator project, pilot screen (AID 2674;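 active = inhibition above 50%, about 3 SD of the validation set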;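 also: antibody binding induced by the VLA-4 ligand LDV present at three times its Kd; 0% = LDV ligand with antibody and no compound and 100% = antibody without LDV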); details: HUTS-21 LIBS mAb binding, at 6.7 µM, stronger effect = higher value, binding induced by LDV ligand
# [8] = calorie-restriction mimetic ROS inhibitors, yeast – validation compound set, pilot screen (AID 2706;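 active = superoxide response below 65% of plate, a cut near 3 SD across the whole screen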;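 also: yeast exposed to compound for one week at 30 degrees C before staining; 100% = mean of all compound wells on the same plate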); details: S. cerevisiae aging, superoxide DHE fluorescence; at 10 µM; stronger effect = lower value
# [9] = molecular target: Beta-adrenergic receptor kinase 1 (Homo sapiens) (UniProt P25098); experiment: GRK2 binders displacing RNA aptamer, biochemical, validation, human GRK2, bead flow cytometry (AID 488806;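 active = aptamer binding inhibition above 30%, about 3 SD of noise from non-fluorescent compounds; inactive = inhibition at or below 30%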); details: bead-bound GRK2, FAM-aptamer displacement, at 10 µM, stronger effect = higher value
# [10] = molecular target: Beta-2 adrenergic receptor (Homo sapiens) (UniProt P07550); experiment: agonist-induced loss of surface beta2AR – cell-based, FAP fluorogen, flow cytometry, validation set, pilot screen (AID 504459); details: Am2.2-beta2AR cells, at 10 µM, stronger effect = higher value;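 also: agonist-driven loss of surface beta2AR via internalization measured by FAP dye flow cytometry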
# [11] = molecular target: AP-2 complex subunit beta (Homo sapiens) (UniProt P63010); experiment: beta-arrestin/AP2 interaction blockers – biochemical, validation set, GST-AP2 beads, flow cytometry, pilot screen (AID 504541;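 active = inhibition above 54%, about 3 SD of non-fluorescent compounds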;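 also: AP2 carries R879A mutation and is captured from E. coli lysate; bead-bound FITC arrestin peptide fluorescence measuring arrestin peptide binding to AP2; 0% = DMSO wells and 100% = excess unlabeled arrestin peptide control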); details: FITC arrestin peptide, at 10 µM, stronger effect = higher value, AP2 beta2 appendage fragment, R879A mutant
# [12] = cytosolic pH regulators acting via V-ATPase – S. cerevisiae, pHLuorin, HTS validation (AID 504600; in the data active = response above about 15%;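 also: plate controls were DMSO for no effect and reference compound for full effect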); details: V-ATPase proton transport, at 10 µM, stronger effect = higher value
# [13] = system: anti-desmoglein-3 scFv antibody binding to human DSG3; experiment: blockers of pathogenic pemphigus antibody–desmoglein-3 binding – biochemical, validation compound set, bead-based, flow cytometry, pilot screen (AID 588368;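 active = binding below the plate cutoff, the plate median minus 3 SD, with a reading above zero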;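 also: signal is the median channel fluorescence of bead-bound GFP antibody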); details: Protein G beads, DSG3-Fc, scFv-GFP binding, at 10 µM, stronger effect = lower value
# [14] = Nile Red efflux blockade in pump-expressing yeast – validation compound set, multiplex, phenotypic, pilot screen (AID 588506;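 active = efflux inhibition above 0.42, the validation set average plus 4 SD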;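 also: Nile Red retained in cells so higher fluorescence means more efflux inhibition; 0 = negative control wells and 1 = enniatin B 25 µM full block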); details: S. cerevisiae pump-expressing triplex, Nile Red efflux flow cytometry; at 10 µM; stronger effect = higher value; the pumps come from Candida albicans
# [15] = molecular target: ATP-binding cassette sub-family B member 6 (Homo sapiens) (UniProt Q9NP58); experiment: blockers of ABCB6-driven porphyrin uptake – K562-ABCB6 cells, flow cytometry, validation set, pilot screen (AID 588550;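 active = inhibition above the screen-wide mean plus 3 SD, about 51%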;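 also: 0% = DMSO wells and 100% = benzethonium chloride 70 µM positive control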); details: K562-ABCB6 porphyrin accumulation, 1 h, at 10 µM, stronger effect = higher value
# [16] = AML differentiation inducers, ER-HoxA9 marrow cells – cell-based, GFP/MAC1 double positive, flow cytometry, validation set, primary screen (AID 588685;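 active = differentiation response of at least 50%, scaled between solvent and reference control, from cells with both markers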;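 also: compound exposure lasts four days before antibody staining and flow analysis; 0% = DMSO wells and 100% = 5 µM fulvestrant positive control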); details: stronger effect = higher value, normalized: vehicle 0, fulvestrant 100
# Sequence of AP-2 complex subunit beta (Homo sapiens) (P63010 whole entry, looked up, the tested form may be a part, one chain of several): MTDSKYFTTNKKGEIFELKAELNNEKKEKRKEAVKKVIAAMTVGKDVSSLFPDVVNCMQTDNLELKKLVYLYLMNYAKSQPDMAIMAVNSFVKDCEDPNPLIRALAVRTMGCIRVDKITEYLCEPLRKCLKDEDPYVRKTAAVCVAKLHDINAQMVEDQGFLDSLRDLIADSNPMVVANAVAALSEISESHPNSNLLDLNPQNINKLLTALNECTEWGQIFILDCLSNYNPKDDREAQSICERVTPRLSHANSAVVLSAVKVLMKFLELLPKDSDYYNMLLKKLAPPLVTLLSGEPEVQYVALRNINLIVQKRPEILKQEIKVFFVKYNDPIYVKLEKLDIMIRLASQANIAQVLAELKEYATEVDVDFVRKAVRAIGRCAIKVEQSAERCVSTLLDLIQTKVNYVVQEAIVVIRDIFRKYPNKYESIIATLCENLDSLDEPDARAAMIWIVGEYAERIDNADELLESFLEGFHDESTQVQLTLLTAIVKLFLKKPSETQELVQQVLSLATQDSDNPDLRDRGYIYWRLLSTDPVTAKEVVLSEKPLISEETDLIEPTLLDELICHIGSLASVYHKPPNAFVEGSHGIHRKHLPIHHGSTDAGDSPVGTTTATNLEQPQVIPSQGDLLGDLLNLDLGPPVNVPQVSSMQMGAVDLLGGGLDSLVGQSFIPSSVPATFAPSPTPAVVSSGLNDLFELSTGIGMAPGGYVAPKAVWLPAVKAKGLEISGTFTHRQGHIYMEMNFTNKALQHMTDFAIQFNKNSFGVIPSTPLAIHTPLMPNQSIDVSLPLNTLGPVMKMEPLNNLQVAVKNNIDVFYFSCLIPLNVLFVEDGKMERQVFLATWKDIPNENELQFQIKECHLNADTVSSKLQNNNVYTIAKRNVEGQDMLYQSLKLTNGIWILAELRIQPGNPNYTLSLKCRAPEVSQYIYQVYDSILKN
# Sequence of Integrin beta-1 (Homo sapiens) + Integrin alpha-4 (Homo sapiens) (P05556 whole entry, looked up): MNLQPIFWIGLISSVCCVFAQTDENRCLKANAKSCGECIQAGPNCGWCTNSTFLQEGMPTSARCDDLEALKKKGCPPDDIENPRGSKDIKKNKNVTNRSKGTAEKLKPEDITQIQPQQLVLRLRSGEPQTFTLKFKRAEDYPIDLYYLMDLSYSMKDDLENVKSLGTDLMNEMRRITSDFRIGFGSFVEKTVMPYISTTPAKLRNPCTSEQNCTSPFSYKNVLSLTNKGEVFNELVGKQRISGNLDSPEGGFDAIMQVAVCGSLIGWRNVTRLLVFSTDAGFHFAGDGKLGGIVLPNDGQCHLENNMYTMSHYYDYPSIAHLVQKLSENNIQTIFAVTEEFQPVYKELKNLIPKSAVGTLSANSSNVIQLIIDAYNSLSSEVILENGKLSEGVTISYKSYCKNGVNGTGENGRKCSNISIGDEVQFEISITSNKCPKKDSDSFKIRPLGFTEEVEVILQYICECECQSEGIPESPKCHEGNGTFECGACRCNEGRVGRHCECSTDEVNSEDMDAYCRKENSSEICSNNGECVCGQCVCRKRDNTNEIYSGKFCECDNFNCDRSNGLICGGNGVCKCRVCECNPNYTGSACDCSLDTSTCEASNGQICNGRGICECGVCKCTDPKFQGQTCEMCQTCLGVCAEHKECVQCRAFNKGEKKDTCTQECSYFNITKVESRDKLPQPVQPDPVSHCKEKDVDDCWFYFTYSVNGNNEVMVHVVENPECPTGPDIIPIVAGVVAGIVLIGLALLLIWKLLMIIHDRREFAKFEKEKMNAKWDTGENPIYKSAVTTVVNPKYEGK
# Sequence of Integrin beta-1 (Homo sapiens) + Integrin alpha-4 (Homo sapiens) (P13612 whole entry, looked up): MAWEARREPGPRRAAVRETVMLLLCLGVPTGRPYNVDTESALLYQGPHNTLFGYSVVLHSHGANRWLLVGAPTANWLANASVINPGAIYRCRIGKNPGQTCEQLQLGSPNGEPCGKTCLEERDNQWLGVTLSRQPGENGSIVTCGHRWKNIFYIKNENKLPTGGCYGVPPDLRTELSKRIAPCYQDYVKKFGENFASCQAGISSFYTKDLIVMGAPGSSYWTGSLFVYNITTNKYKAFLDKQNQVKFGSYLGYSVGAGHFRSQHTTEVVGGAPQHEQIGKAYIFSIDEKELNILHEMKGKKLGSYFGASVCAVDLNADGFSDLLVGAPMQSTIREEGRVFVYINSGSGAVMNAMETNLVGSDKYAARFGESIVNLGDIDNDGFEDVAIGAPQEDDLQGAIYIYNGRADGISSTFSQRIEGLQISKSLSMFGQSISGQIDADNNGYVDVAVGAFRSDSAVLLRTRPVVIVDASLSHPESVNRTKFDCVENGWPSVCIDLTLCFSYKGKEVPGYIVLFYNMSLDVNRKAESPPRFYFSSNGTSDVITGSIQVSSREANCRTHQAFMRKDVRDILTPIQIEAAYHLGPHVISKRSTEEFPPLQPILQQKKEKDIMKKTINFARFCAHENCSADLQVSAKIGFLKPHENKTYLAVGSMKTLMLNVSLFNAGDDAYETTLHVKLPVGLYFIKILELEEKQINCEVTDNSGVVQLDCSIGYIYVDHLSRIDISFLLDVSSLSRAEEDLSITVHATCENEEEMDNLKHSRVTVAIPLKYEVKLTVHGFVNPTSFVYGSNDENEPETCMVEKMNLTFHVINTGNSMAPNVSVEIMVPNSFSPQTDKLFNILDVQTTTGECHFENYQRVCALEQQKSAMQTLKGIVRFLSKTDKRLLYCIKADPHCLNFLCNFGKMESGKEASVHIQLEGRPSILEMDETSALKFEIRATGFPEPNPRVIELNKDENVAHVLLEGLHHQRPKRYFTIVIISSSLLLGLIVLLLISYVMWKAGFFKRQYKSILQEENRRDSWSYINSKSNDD
# Sequence of Beta-2 adrenergic receptor (Homo sapiens) (P07550 whole entry, looked up): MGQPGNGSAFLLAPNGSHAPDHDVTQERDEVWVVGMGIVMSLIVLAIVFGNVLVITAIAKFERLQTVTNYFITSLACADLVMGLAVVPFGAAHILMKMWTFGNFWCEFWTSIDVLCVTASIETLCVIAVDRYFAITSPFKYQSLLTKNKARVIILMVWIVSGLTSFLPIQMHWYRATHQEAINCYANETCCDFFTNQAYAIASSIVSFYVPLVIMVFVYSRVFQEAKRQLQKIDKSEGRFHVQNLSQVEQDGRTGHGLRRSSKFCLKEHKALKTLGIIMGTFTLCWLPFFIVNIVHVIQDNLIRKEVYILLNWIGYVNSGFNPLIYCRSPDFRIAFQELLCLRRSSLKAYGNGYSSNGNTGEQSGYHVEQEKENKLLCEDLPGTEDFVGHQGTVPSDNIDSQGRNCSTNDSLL
# Sequence of ATP-binding cassette sub-family B member 6 (Homo sapiens) (Q9NP58 whole entry, looked up): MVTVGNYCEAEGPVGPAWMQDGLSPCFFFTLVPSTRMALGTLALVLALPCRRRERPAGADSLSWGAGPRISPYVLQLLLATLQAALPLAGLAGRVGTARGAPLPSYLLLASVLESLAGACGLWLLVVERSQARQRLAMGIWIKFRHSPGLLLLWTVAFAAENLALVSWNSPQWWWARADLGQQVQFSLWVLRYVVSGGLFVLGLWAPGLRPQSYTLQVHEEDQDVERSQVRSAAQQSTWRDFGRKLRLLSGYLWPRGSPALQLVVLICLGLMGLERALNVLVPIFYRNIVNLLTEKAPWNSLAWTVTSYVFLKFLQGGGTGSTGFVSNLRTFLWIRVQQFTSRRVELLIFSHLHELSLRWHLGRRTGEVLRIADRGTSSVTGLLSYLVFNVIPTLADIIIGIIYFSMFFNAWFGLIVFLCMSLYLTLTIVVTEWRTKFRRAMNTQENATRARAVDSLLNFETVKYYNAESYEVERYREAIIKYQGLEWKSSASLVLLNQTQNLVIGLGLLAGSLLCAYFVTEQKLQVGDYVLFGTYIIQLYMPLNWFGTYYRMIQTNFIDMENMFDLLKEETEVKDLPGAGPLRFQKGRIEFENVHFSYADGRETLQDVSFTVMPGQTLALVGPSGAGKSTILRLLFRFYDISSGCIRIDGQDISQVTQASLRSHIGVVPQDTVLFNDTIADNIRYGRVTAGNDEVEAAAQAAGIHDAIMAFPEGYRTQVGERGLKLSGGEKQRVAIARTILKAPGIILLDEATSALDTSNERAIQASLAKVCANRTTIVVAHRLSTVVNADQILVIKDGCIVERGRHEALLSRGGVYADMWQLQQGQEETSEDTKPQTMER
# Sequence of Beta-adrenergic receptor kinase 1 (Homo sapiens) (P25098 whole entry, looked up): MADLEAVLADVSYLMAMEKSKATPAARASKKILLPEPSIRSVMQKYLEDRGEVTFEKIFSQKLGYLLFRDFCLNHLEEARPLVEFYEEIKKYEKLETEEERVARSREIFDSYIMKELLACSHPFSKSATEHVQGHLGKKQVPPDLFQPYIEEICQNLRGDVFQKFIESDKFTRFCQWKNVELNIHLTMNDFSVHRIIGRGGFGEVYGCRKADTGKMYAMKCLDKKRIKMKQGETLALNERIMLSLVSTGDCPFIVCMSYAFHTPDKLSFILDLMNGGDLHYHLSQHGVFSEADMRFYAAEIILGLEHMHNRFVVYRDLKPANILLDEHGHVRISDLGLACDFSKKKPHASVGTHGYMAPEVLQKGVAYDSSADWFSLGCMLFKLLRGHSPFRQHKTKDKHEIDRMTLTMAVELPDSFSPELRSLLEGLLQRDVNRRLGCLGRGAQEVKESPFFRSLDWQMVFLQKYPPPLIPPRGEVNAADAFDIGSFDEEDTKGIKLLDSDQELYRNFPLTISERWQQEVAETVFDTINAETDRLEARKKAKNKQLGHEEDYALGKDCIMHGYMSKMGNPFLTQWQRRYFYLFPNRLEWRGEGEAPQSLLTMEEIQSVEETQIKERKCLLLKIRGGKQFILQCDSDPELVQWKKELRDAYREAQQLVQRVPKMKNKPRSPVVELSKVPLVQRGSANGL
SMILES,percent of DMSO control GFP [1],GFP response vs DMSO [2],percent response of DMSO control [3],GFP response vs DMSO [4],"GFP response, % of DMSO [5]",double positive events [6],vesicle binding response [6],inhibition [7],superoxide response (% of plate) [8],aptamer binding inhibition [9],response [10],inhibition [11],response [12],binding (% of control) [13],efflux inhibition (fraction of control) [14],inhibition [15],differentiation response [16]
O=C(c1cccnc1)N1N=C(C2CC2)CC1(O)C(F)(F)F (stereo not given),99.1% (inactive),104% (inactive),93.9% (inactive),115% (inactive),104% (inactive),60.4%,353% (inactive),-7.25% (inactive),106% (inactive),2% (inactive),-5.28% (inactive),2.62% (inactive),-0.29% (inactive),101% (inactive),-0.1 (inactive),10% (inactive),-28% (inactive)
Clc1ccc2c(c1)[C@H]1OCC[C@H]1[C@@H](c1ccco1)N2,108% (inactive),105% (inactive),107% (inactive),113% (inactive),88.8% (inactive),54.8%,144% (inactive),1.59% (inactive),103% (inactive),-1% (inactive),3.26% (inactive),3.61% (inactive),3.05% (inactive),104% (inactive),0.27 (inactive),-23% (inactive),-16.3% (inactive)
COc1ccc(/C=C/C(=O)Nc2ccccc2C(=O)O)cc1OC,111% (inactive),110% (inactive),106% (inactive),76.9% (inactive),99.5% (inactive),60.2%,50.8% (inactive),-5.64% (inactive),123% (inactive),3% (inactive),12.8% (inactive),-8.31% (inactive),6.81% (inactive),96.9% (inactive),0.02 (inactive),3% (inactive),-5.62% (inactive)
CC(CN1c2ccccc2Sc2ccccc21)N(C)C (stereo not given),92.4% (inactive),117% (inactive),111% (inactive),78.1% (inactive),94.9% (inactive),74.2%,363% (inactive),-2.27% (inactive),84.2% (inactive),-3% (inactive),-2.04% (inactive),1.26% (inactive),-2.78% (inactive),97.2% (inactive),-0.53 (inactive),10% (inactive),-1.64% (inactive)
c1ccc(-c2ccc(C(c3ccccc3)n3ccnc3)cc2)cc1 (stereo not given),99.8% (inactive),104% (inactive),101% (inactive),115% (inactive),111% (inactive),66.2%,187% (inactive),8.25% (inactive),209% (inactive),7% (inactive),0.23% (inactive),-14.1% (inactive),15.5% (active),101% (inactive),-0.04 (inactive),0% (inactive),-2.03% (inactive)
Clc1ccc2c(c1)CCc1cccnc1C2=C1CCNCC1,101% (inactive),109% (inactive),104% (inactive),93.3% (inactive),97% (inactive),63.9%,1240% (inactive),3.7% (inactive),98.7% (inactive),3% (inactive),16.1% (inactive),13.9% (inactive),1.57% (inactive),103% (inactive),-0.17 (inactive),-15% (inactive),-4.64% (inactive)
COC(=O)[C@@H](N)CS,102% (inactive),102% (inactive),98.2% (inactive),95.1% (inactive),103% (inactive),60.5%,61.8% (inactive),-3.18% (inactive),101% (inactive),8% (inactive),15.2% (inactive),-20.1% (inactive),0.91% (inactive),95.6% (inactive),0.2 (inactive),4% (inactive),-3.4% (inactive)
c1ccc(CN(CC2=NCCN2)c2ccccc2)cc1,87.8% (inactive),138% (inactive),101% (inactive),78.7% (inactive),84.3% (inactive),64.5% and 68.1%,273% (inactive) and 176% (inactive),-56.6% (inactive) and -2.27% (inactive),93.5% (inactive) and 98.7% (inactive),1% (inactive) and 2% (inactive),7.43% (inactive) and -2.34% (inactive),0.2% (inactive) and -12.4% (inactive),-4.75% (inactive) and 1.48% (inactive),111% (inactive) and 102% (inactive),-0.35 (inactive) and -0.31 (inactive),-5% (inactive) and 12% (inactive),15.6% (inactive) and -8.19% (inactive)
CCOc1ccc(N2C(=O)CC(NCCNc3ccc([N+](=O)[O-])cn3)C2=O)cc1 (stereo not given),103% (inactive),95.6% (inactive),106% (inactive),98% (inactive),93% (inactive),53.2%,145% (inactive),15% (inactive),94.4% (inactive),0% (inactive),1.65% (inactive),-8.05% (inactive),4.15% (inactive),98.8% (inactive),0.06 (inactive),8% (inactive),-4.57% (inactive)
COc1ccc(CCN2CNc3c(c(=O)n(C)c(=O)n3C)C2)cc1OC,99.8% (inactive),103% (inactive),102% (inactive),118% (inactive),116% (inactive),60.5%,214% (inactive),-1.97% (inactive),93.5% (inactive),-4% (inactive),-3.69% (inactive),-4.43% (inactive),-9.61% (inactive),99.7% (inactive),0.04 (inactive),-5% (inactive),-4% (inactive)
